# Data: paper PMC7862700, “An all-to-all approach to the identification of sequence-specific readers for epigenetic DNA modifications on cytosine”
# Columns and labels:
# Experiment in all cases: DAPPL (digital affinity profiling via proximity ligation, sequencing); 10 mM Tris-HCl pH 7.5, 50 mM NaCl, 1 mM DTT, 4% glycerol, room temperature, 30 min; GST-TFs on glutathione beads, 16-mer random dsDNA library, 0.1% formaldehyde crosslink after washing; high values mean tight binding
# Details in all cases: protein: recombinant; tags: N-terminal GST; dsDNA, one strand shown
# ELK1 = target: T1, ELK1 (Homo sapiens, UniProt P19419 1-428)
# T1 sequence: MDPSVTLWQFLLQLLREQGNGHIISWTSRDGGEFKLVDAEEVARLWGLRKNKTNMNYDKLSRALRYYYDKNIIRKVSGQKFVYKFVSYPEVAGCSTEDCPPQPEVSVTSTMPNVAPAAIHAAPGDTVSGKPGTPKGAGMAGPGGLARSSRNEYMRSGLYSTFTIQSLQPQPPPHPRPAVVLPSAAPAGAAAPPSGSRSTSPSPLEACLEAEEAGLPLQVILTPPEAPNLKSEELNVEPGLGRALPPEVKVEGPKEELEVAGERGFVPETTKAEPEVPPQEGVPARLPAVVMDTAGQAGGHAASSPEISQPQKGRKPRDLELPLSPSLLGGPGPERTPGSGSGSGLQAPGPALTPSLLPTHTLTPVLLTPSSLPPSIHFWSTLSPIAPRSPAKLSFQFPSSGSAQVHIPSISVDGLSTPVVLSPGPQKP
# How it was run: (§1)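 Pools were built from human transcription factors expressed in yeast as GST fusions, captured on glutathione beads and DNA-barcoded, along with a tag-only sample. Incubation with 200 nmole of a 16-mer random double-stranded DNA library lasted 30 min at room temperature in Tris/NaCl/DTT/glycerol buffer, and was followed by washing, 0.1% formaldehyde crosslinking, proximity ligation, PCR amplification and Illumina NextSeq500 sequencing. Binding signal is the quotient of each hexamer's read frequency for a factor and its frequency for the tag-only sample.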
# ERG = target: T2, ERG (Homo sapiens, UniProt P11308 1-479)
# T2 sequence: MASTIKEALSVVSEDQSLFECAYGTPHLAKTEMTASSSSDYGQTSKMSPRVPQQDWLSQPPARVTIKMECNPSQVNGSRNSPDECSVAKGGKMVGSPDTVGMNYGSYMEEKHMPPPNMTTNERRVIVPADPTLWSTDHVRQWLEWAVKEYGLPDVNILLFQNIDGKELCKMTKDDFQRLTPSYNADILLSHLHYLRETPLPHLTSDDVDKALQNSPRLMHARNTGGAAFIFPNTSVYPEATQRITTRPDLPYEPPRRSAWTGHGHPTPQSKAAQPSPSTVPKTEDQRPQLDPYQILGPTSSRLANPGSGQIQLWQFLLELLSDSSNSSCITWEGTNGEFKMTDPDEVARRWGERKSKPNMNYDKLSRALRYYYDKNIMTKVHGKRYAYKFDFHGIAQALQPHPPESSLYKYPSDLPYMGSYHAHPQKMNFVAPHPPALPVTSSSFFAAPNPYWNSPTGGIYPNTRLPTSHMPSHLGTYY
# How it was run: as §1
# EHF = target: T3, EHF (Homo sapiens, UniProt Q9NZC4 1-300)
# T3 sequence: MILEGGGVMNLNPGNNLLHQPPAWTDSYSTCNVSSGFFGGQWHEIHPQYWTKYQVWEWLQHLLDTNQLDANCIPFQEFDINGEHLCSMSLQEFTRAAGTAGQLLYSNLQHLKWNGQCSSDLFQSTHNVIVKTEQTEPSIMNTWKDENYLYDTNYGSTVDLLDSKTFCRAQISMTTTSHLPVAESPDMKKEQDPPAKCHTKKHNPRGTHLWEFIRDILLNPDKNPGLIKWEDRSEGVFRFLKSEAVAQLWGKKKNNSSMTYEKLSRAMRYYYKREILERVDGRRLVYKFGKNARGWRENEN
# How it was run: as §1
# SPIB = SPIB (Homo sapiens, UniProt Q01892 1-262)
# How it was run: as §1
# ELK3 = target: T4, ELK3 (Homo sapiens, UniProt P41970 1-407)
# T4 sequence: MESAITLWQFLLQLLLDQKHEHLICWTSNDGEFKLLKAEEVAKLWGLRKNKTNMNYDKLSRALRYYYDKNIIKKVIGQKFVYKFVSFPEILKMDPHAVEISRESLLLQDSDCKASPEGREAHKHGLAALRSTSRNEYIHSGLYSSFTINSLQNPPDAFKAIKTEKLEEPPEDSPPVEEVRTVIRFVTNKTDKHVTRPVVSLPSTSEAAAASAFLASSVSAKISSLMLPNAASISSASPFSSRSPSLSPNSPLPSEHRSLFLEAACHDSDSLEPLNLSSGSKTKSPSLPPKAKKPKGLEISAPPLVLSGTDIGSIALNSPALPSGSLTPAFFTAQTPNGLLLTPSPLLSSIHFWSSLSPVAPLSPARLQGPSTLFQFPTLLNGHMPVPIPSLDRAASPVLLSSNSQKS
# How it was run: as §1
# FEV = target: T5, FEV (Homo sapiens, UniProt Q99581 1-238)
# T5 sequence: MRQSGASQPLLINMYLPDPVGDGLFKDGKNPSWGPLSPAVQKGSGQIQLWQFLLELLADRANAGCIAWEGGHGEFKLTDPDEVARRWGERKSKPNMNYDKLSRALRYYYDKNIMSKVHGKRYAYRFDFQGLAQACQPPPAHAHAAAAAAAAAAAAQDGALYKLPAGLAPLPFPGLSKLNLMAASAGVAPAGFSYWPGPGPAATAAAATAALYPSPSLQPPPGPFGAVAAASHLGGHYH
# How it was run: as §1
# ELK4 = target: T6, ELK4 (Homo sapiens, UniProt P28324-2 1-405)
# T6 sequence: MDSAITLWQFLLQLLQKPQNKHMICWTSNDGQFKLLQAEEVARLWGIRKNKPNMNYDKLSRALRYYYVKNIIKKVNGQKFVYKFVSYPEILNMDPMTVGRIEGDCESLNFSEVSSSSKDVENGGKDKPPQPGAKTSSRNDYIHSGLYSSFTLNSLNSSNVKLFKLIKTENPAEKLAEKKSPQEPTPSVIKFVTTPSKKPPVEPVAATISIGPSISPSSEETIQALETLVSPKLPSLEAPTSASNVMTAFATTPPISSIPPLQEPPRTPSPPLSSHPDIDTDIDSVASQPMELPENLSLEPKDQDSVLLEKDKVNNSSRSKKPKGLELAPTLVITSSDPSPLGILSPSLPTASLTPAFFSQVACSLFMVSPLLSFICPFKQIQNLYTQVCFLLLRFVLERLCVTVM
# How it was run: as §1
# ETV2 = target: T7, ETV2 (Homo sapiens, UniProt O00321 1-342)
# T7 sequence: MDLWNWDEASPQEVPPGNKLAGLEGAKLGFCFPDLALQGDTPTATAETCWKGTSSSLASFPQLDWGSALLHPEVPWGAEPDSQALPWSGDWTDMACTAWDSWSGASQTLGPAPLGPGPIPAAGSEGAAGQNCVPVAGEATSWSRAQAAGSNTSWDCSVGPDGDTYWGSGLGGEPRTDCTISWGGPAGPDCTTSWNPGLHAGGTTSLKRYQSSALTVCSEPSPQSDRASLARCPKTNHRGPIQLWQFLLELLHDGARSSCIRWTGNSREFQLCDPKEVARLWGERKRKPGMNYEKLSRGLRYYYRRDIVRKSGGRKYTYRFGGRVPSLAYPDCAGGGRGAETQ
# How it was run: as §1
# ETV3L = target: T8, ETV3L (Homo sapiens, UniProt Q6ZN32 1-361)
# T8 sequence: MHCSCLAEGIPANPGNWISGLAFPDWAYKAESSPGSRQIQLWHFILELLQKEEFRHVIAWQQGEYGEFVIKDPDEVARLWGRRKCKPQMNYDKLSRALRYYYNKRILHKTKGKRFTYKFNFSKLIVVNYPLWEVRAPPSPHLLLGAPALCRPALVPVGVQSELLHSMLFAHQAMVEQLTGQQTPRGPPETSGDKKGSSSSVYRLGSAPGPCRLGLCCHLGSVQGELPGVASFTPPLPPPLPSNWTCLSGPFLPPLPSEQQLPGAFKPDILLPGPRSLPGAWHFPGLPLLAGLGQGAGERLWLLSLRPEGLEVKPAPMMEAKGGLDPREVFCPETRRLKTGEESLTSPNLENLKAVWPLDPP
# How it was run: as §1
# ETV3 = target: T9, ETV3 (Homo sapiens, UniProt P41162-2 1-143)
# T9 sequence: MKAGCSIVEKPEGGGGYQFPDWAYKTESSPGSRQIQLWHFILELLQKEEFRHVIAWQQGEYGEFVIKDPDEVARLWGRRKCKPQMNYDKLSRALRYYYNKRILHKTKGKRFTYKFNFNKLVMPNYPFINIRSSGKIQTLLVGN
# How it was run: as §1
# ETV6 = ETV6 (Homo sapiens, UniProt P41212 1-452)
# How it was run: as §1
# ELF4 = ELF4 (Homo sapiens, UniProt Q99607 1-663)
# How it was run: as §1
# ETV1 = ETV1 (Homo sapiens, UniProt P50549 1-477)
# How it was run: as §1
# SPI1 = SPI1 (Homo sapiens, UniProt P17947 1-270)
# How it was run: as §1
# ERF = target: T10, ERF (Homo sapiens, UniProt P50548 1-548)
# T10 sequence: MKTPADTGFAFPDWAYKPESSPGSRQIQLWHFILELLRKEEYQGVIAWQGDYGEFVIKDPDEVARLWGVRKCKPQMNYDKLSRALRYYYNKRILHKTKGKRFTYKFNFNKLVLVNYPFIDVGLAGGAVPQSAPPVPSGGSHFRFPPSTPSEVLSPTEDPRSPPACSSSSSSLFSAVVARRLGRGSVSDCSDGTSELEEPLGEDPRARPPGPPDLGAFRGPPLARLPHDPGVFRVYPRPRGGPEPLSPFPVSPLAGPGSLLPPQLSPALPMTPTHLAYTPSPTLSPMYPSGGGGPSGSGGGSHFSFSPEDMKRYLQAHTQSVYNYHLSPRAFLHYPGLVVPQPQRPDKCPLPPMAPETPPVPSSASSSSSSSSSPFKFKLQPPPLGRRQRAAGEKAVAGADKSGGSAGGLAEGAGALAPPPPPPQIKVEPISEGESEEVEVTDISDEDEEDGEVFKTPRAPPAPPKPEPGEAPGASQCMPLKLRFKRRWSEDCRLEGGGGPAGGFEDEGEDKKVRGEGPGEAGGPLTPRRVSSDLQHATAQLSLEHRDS
# How it was run: as §1
# ETS2 = target: T11, ETS2 (Homo sapiens, UniProt P15036 1-469)
# T11 sequence: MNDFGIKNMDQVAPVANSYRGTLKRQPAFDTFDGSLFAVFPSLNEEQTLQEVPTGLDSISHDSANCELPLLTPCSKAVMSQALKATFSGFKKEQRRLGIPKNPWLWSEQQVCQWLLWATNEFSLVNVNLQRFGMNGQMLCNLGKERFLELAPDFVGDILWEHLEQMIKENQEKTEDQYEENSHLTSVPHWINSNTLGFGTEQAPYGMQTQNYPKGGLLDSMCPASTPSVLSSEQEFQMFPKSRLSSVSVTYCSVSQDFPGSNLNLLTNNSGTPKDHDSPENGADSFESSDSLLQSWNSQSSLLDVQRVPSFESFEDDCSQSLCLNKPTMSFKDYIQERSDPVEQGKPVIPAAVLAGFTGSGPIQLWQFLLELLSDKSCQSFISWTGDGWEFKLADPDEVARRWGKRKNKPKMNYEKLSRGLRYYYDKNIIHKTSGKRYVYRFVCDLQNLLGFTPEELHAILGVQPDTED
# How it was run: as §1
# Chain of ELF4 (Q99607 whole entry): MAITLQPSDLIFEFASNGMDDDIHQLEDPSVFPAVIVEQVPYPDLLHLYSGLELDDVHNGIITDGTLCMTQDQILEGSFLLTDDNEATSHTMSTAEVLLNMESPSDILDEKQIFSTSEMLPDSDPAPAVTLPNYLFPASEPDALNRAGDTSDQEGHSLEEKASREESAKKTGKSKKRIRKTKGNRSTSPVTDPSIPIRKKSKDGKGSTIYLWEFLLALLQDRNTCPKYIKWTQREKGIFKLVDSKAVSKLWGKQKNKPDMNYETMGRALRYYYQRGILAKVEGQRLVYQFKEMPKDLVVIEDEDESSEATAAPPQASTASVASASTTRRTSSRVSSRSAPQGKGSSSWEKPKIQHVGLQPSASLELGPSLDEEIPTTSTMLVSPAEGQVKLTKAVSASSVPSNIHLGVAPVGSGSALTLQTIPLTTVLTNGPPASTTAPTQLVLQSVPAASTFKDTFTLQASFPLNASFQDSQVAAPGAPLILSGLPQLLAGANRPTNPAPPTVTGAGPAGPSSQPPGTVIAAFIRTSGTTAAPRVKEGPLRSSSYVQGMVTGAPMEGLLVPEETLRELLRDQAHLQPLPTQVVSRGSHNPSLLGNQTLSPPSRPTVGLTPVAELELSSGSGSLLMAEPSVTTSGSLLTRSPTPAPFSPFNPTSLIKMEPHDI
# Chain of SPIB (Q01892 whole entry): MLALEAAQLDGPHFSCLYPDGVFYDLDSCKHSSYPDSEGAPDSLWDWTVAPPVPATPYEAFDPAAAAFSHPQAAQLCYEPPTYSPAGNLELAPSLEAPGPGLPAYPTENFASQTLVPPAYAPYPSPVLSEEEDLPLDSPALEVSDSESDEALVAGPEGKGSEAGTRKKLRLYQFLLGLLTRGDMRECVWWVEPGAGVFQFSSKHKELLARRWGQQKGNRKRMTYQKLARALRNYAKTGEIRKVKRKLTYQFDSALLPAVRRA
# Chain of ETV1 (P50549 whole entry): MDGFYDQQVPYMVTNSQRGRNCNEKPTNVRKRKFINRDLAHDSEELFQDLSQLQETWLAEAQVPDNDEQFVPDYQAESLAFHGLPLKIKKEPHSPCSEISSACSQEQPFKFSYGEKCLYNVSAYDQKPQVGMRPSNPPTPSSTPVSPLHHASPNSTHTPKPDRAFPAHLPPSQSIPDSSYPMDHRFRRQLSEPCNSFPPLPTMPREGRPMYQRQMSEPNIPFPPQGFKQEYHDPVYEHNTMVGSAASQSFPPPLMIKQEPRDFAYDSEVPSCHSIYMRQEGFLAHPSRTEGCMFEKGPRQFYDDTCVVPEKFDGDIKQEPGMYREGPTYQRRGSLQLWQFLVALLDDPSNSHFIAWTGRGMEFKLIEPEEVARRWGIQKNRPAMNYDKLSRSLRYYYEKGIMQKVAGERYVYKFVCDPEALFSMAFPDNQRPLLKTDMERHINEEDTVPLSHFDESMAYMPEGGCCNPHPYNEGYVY
# Chain of ETV6 (P41212 whole entry): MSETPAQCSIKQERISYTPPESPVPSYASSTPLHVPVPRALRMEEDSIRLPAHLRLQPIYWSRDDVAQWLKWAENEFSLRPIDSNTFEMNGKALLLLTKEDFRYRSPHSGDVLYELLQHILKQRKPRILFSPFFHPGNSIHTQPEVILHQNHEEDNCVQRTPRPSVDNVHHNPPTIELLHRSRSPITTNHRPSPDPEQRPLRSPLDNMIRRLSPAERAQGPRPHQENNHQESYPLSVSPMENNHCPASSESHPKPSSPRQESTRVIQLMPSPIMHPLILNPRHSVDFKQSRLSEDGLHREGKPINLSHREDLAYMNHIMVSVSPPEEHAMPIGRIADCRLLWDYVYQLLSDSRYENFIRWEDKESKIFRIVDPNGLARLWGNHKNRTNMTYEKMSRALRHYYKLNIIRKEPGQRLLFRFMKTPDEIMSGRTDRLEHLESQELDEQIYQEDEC
sequence,measurement,setting,value
CCGGCG,binding signal,ELK1,"1.09 fold enrichment (6-mer frequency, TF over GST control)"
same,binding signal,ERG,"1.09 fold enrichment (6-mer frequency, TF over GST control)"
same,binding signal,EHF,"1.03 fold enrichment (6-mer frequency, TF over GST control)"
same,binding signal,SPIB,"1.15 fold enrichment (6-mer frequency, TF over GST control)"
same,binding signal,ELK3,"1.02 fold enrichment (6-mer frequency, TF over GST control)"
same,binding signal,FEV,"1.25 fold enrichment (6-mer frequency, TF over GST control)"
same,binding signal,ELK4,"1.14 fold enrichment (6-mer frequency, TF over GST control)"
same,binding signal,ETV2,"1.04 fold enrichment (6-mer frequency, TF over GST control)"
same,binding signal,ETV3L,"1.07 fold enrichment (6-mer frequency, TF over GST control)"
same,binding signal,ETV3,"1.05 fold enrichment (6-mer frequency, TF over GST control)"
same,binding signal,ETV6,"1.11 fold enrichment (6-mer frequency, TF over GST control)"
GAGCTC,binding signal,ELF4,"1.02 fold enrichment (6-mer frequency, TF over GST control)"
same,binding signal,ELK4,"1.04 fold enrichment (6-mer frequency, TF over GST control)"
same,binding signal,ETV1,"1.05 fold enrichment (6-mer frequency, TF over GST control)"
GTTAGC,binding signal,SPI1,"1.01 fold enrichment (6-mer frequency, TF over GST control)"
same,binding signal,SPIB,"1 fold enrichment (6-mer frequency, TF over GST control)"
same,binding signal,FEV,"1 fold enrichment (6-mer frequency, TF over GST control)"
same,binding signal,ELF4,"1.06 fold enrichment (6-mer frequency, TF over GST control)"
same,binding signal,ETV2,"1.17 fold enrichment (6-mer frequency, TF over GST control)"
same,binding signal,ERF,"1.02 fold enrichment (6-mer frequency, TF over GST control)"
same,binding signal,ETS2,"1.01 fold enrichment (6-mer frequency, TF over GST control)"
